Screening results (PubChem BioAssay)
The list is not random: actives were taken first. Their share in the collection is about 3%.
Rv3671c protease – Rv3671c serine protease inhibitors, primary screen, biochemical, fluorescence polarization, M. tuberculosis H37Rv; AID 2606, 2010; P9WHR9; inhibition, % at 5.96 µM; 320,000 tested, 0.048% active; in the data active = inhibition above about 38%;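 also: extracellular domain of Rv3671c used as enzyme; 0% = enzyme with DMSO and 100% = no enzyme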
GDH-TPI counter-1 – GDH-TPI coupling enzyme inhibitors, primary screen, artefact control for M. tuberculosis FBA inhibitor project, biochemical, absorbance, full deck | GDH-TPI coupled enzyme counterscreen, NADH absorbance | inhibition, % at 4.8 µM | 360,000 tested, 1.2% active | AID 588335, 2011; in the data active = inhibition above about 30%;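 also: 0% = DMSO wells and 100% = wells lacking the enzyme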
FadD28 binding – inhibitors of FadD28 bisubstrate probe binding, primary screen, biochemical, fluorescence polarization, single point | 360,000 tested, 0.22% active | Mycobacterium tuberculosis FadD28 fatty-acid-AMP ligase | inhibition, % at 12.5 µM; in the data active = inhibition above about 8.5%, passing the limit was not always enough; inconclusive = no clear call, values can overlap the other calls
FBA Mtb inh – Mtb FBA enzyme inhibitors, primary screen, biochemical, fluorescence, strain H37Rv; purified M. tuberculosis FBA, fluorescence read-out; inhibition, % at 1 µM; 360,000 tested, 2.3% active;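 also: 0% = vehicle and 100% = reference inhibitor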
Target sequence (P9WQA3 whole entry, looked up): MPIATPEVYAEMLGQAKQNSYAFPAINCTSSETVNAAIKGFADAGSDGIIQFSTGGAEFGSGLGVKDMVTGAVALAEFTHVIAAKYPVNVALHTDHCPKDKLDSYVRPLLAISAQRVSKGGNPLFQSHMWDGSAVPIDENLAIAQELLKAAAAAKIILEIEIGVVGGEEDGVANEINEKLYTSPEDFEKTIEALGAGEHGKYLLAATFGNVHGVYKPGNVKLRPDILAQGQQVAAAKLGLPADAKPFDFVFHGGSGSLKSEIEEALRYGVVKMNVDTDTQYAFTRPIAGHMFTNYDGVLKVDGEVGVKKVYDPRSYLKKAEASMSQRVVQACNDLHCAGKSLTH
BioA inh – M. tuberculosis BioA enzyme inhibitors, primary screen, biochemical, plate reader, single point, HTS. 7,8-diaminopelargonic acid synthase BioA (Mycobacterium tuberculosis). purified M. tuberculosis BioA enzyme. inhibition, % at 9.99 µM. 360,000 tested, 0.096% active; in the data active = inhibition above about 40%; inconclusive = no clear call, values can overlap the other calls
Mtb FBA inh conf – M. tuberculosis aldolase blockers, biochemical, fluorescence, strain H37Rv, confirmation. shares compounds with FBA Mtb inh. purified M. tuberculosis FBA, fluorescence read-out. inhibition, % at 1 µM. 5,600 tested, 78% active. AID 651616, 2012;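 also: 0% = vehicle wells and 100% = reference inhibitor wells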
GDH-TPI counter-2 – GDH-TPI coupling enzyme inhibitors, artefact control for M. tuberculosis FBA inhibitor project, biochemical, fluorescence, high throughput; AID 652141, 2013; GDH-TPI coupled enzyme counterscreen; shares compounds with FBA Mtb inh; 5,600 tested, 81% active; inhibition, % at 1 µM; in the data active = inhibition above about 10%
GDH-TPI dose – GDH-TPI coupling enzyme inhibitors, dose response, artefact control for M. tuberculosis FBA inhibitor project, biochemical, fluorescence, IC50. shares compounds with FBA Mtb inh. GDH-TPI coupled enzyme assay, artifact counterscreen. IC50, µM. 170 tested, 79% active. AID 652145, 2013; call rule not given here
* = called active by the depositor; ? = inconclusive; · = not tested or not shown; + = active, no number. Rule as the data show it, unless noted: active = inhibition above about 27%; inactive = the rest.

SMILES	Rv3671c protease	GDH-TPI counter-1	FadD28 binding	FBA Mtb inh	BioA inh	Mtb FBA inh conf	GDH-TPI counter-2	others
CCOC(=O)c1c(C)oc2ccc(OCC(N)=O)cc12	4.6	3.3	-3.0	-0.7	·	·	·
COc1ccc(S(=O)(=O)Nc2ccc3c(c2)C(=O)N([C@H](C)CO)C[C@@H](C)[C@@H](CN(C)C(=O)C2CCCCC2)OCCCC[C@H](C)O3)cc1	·	·	·	·	0.1	·	·
CC1(C(=O)O)Oc2cccnc2NC1=O (stereo unspecified)	1.9	1.0	-3.8	1.2	·	·	·
CCn1c(SC)nnc1-c1ccc(S(=O)(=O)N2CCCCC2)cc1	-1.3	9.9	-2.9	28.3*	·	42.1*	34.4*
Cc1c(C)c2ccc(OCC(=O)NCCCN3CCCC3=O)cc2oc1=O	5.0	19.7	-1.4	86.6*	3.8	55.7*	45.7*
COc1ccc2oc(C(=O)OCC(=O)N(C)Cc3ccccc3)c(C)c2c1	2.4	1.7	-3.4	30.6*	-0.2	157.8*	167.8*
Cc1ccc2nc(N=C(N)N)nc(C)c2c1	-15.3	0.6	-2.1	3.1	0.9	·	·
Cc1c(C#N)c(NC(=O)C(C)C)n(Cc2ccccc2)c1C	-3.5	1.9	-0.3	8.5	·	·	·
O=c1c2ccccc2nc(-c2ccccc2)n1-c1cccc(O)c1	0.6	5.1	-8.5	-1.0	·	·	·
COc1cc(C#Cc2c(-c3ccccc3OC)oc3ccccc23)cc(OC)c1	-11.0	23.8	0.4	34.4*	-3.2	0.3	2.0
c1ccc(N2CC3COc4ccccc4C3=N2)cc1 (stereo unspecified)	·	17.2	-1.5	57.9*	·	73.1*	71.2*
CC(C)C[C@@H]1NC(=O)[C@@H]2C[C@H](C(=O)NCc3ccc(F)cc3)[C@H](c3ccc(O)cc3)N2C1=O	·	·	·	·	0.6	·	·
CCCNC(=O)c1c(N)n(Cc2ccc3c(c2)OCO3)c2nc3ccccc3nc12	0.8	5.1	-2.8	0.4	0.0	·	·
C/C=C/c1ccc([C@@H]2[C@@H](CO)N(C(=O)C3CC3)[C@H]2CN(C)C(=O)CC)cc1	·	·	·	·	-0.6	·	·
Cc1cc(OC(C)C(=O)NCc2cccnc2)c2c(C)c(C)c(=O)oc2c1 (stereo unspecified)	-2.8	-2.7	-3.5	13.6	-0.7	·	·
N#Cc1nc(-c2ccccc2F)oc1NCCc1ccccn1	-1.7	19.8	-0.9	15.3	-0.5	·	·
CC(C)NC(=O)N(C)C[C@H]1Oc2ccc(NC(=O)NC3CCCCC3)cc2C(=O)N([C@@H](C)CO)C[C@H]1C	·	·	·	·	-0.6	·	·
C/C(=N\NC(=O)c1ccncc1)c1c(O)n(Cc2ccccc2)c(=O)[nH]c1=O	2.6	29.2	-1.9	3.2	1.7	·	·
Cc1noc(C)c1S(=O)(=O)Nc1cccc2c1O[C@H](CN(C)Cc1ccccc1)[C@H](C)CN([C@@H](C)CO)C2=O	·	·	·	·	-1.2	·	·
COc1ccc(CCNC(=O)C(=O)c2cn(CC(=O)N3CCOCC3)c3ccccc23)cc1OC	-0.1	12.1	0.1	27.1*	1.0	+	+
O=c1oc2ccccc2cc1-c1ccccc1	-4.1	17.1	-0.3	31.5*	-2.6	11.4	2.0	GDH-TPI dose=5.2*
CCC(=O)N1[C@H](C(=O)NC2CCCC2)[C@@H](CO)[C@@H]2Cn3c(ccc(C4=CCCC4)c3=O)[C@@H]21	·	·	·	·	0.8	·	·
O=C1CCCC2=C1C1(CCCC1)N=C(Nc1nc3ccccc3o1)N2	·	12.4	-2.2	0.8	-1.0	·	·
COc1cc(/C=N/NC(=O)C(N)=O)cc(OC)c1O	3.4	13.7	0.3	50.9*	-0.6	+	+
CO[C@@H](CN(C)Cc1ccc2c(c1)OCO2)[C@H](C)CN(C(=O)Nc1ccc(F)cc1)[C@@H](C)CO	·	·	·	·	2.1	·	·
SMILES	Rv3671c protease	GDH-TPI counter-1	FadD28 binding	FBA Mtb inh	BioA inh	Mtb FBA inh conf	GDH-TPI counter-2	others
CCOC(=O)C(C)Oc1ccc2c(CC)cc(=O)oc2c1C (stereo unspecified)	3.8	2.0	-1.1	31.3*	-1.3	74.3*	72.0*
COc1ccc(S(=O)(=O)N(C)C[C@H]2Oc3cc(C4=CCCC4)ccc3S(=O)(=O)N([C@H](C)CO)C[C@H]2C)cc1	·	·	·	·	-1.1	·	·
Cc1c(CC(=O)O)c(=O)oc2cc(OCc3ccc(Br)cc3)ccc12	-2.5	17.0	0.6	85.7*	-0.1	139.3*	121.9*
C=CCn1c(-c2ccc(N)cc2)nc2ccccc21	7.8	12.0	-0.7	91.6*	0.5	11.6	-2.8
CCCNC(=O)N1C[C@H]2[C@@H](c3ccccc31)[C@@H](CO)N2Cc1cccc(OC)c1	·	·	·	·	-1.3	·	·
Cc1ccc(S(=O)(=O)N(C)C[C@@H]2Oc3ccc(NS(=O)(=O)c4ccc(F)cc4)cc3C(=O)N([C@@H](C)CO)C[C@H]2C)cc1	·	·	·	·	-1.1	·	·
CN(C)c1ccc(-c2nc3cc(N)ccc3o2)cc1	·	49.0*	-0.6	35.9*	-1.2	70.0*	55.3*
S=c1[nH]c(-c2ccccc2)cn1/N=C/c1cccnc1	7.4	18.0	0.0	33.8*	·	94.2*	84.5*
CCCC[n+]1ccn(-c2nc3ccccc3nc2[N-]S(=O)(=O)c2ccccc2)c1	6.1	14.4	-1.3	33.1*	-2.3	+	196.9*
CC(=O)Nc1sc(N/N=C/c2ccc(N(C)C)cc2)nc1-c1ccc(C)cc1	·	39.9*	0.9	39.0*	-3.3	131.7*	101.7*
COCCn1cc(C(=O)N2CCN(C)CC2)c2c3ccccc3n(C)c2c1=O	0.6	0.6	-1.5	42.3*	-0.4	106.4*	62.1*
C=CCOc1ccc2c(OC)c3ccoc3nc2c1OC	-5.8	0.6	-3.0	86.7*	0.8	39.5*	28.0*
Nc1[nH]ncc1-c1ccc(F)cc1	5.5	10.9	-1.2	107.9*	-2.1	9.6	-5.8
CC1(C)S[C@@H]2[C@H](NC(=O)[C@H](N)c3ccccc3)C(=O)N2[C@H]1C(=O)OC1OC(=O)c2ccccc21 (stereo partly specified)	-9.0	7.2	-0.8	65.7*	-1.0	+	159.6*
C[C@@H]1CN([C@H](C)CO)C(=O)c2cc(NS(=O)(=O)c3cn(C)cn3)ccc2O[C@@H](C)CCCCO[C@H]1CN(C)S(=O)(=O)c1ccccc1	·	·	·	·	-0.8	·	·
